Of roughly 8,800 targets only a part is listed; those with a hit were picked by preference. About 0.5% of all pairs of compound and target were hits. A number with no mark means an inactive call.

The values below come from the supplement of paper PMC10849652.

What all share (test): log2 fold change, soluble protein after heating vs DMSO (PISA); higher = thermal stabilisation; K562 lysate, 10 uM; active = over 0.2 and 3.5 SD of the protein, either way, in both replicates (recomputed)
Compound in one assay: CCCS(=O)(=O)Nc1ccc(F)c(C(=O)c2c[nH]c3ncc(-c4ccc(Cl)cc4)cc23)c1F [vemurafenib]
In outline:
(§1)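 Values give the log-two fold change in thermal stability against solvent controls, from duplicates. Crude K562 extract at 1 mg/mL protein, made by dounce homogenisation in PBS pH 7.4 with 1 mM MgCl2, was treated with 10 μM compound for 30 min. After 3 min heating across 48°C-58°C, aliquots were pooled, adjusted to 0.5% NP-40 at 4°C and centrifuged at 21,000xg for 90 min. The supernatant was measured by TMTpro 16plex LC-MS/MS with channel sums equalised.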

Compound in assay [1]: CCCS(=O)(=O)Nc1ccc(F)c(C(=O)c2c[nH]c3ncc(Cl)cc23)c1F
Put shortly: as §1

Compound in assay [2]: CC[C@@H]1C(=O)N(C)c2cnc(Nc3ccc(C(=O)NC4CCN(C)CC4)cc3OC)nc2N1C1CCCC1
Put shortly:
as §1

Compound in the next assay: CC[C@@H]1C(=O)N(C)c2cnc(Nc3ccc(C(=O)N[C@H]4CC[C@H](N5CCN(CC6CC6)CC5)CC4)cc3OC)nc2N1C(C)C [volasertib]
In outline:
as §1

Compound in assay [3]: CCn1c(C(=O)N(C2CC2)C2CC2)cc2c3c(ncn3C)c(Nc3cc(C)n(C)n3)nc21
Put shortly:
as §1

Compound in assay [4]: CCn1cc(-c2ccnc3[nH]c(-c4cccc(CN(C)C)c4)cc23)c(-c2ccc(NC(=O)N(C)C)cc2)n1
Put shortly:
as §1

Compound in assay [5]: CN1CCC(CNc2ccc3ncc(-c4cccc(OC(F)(F)F)c4)n3n2)CC1
Put shortly: as §1

Compound in a further assay: CN1CCN(CCOc2cc(OC3CCOCC3)c3c(Nc4c(Cl)ccc5c4OCO5)ncnc3c2)CC1 [saracatinib]
Put shortly:
as §1

Compound in a further assay: CN1CC[C@H](c2c(O)cc(O)c3c(=O)cc(-c4ccccc4Cl)oc23)[C@H](O)C1 [alvocidib]
Put shortly:
as §1

Compound in a further assay: CN1CCc2c(c3ccccc3n2Cc2ccc(C(=O)NO)cc2)C1 [Tubastatin A]
In outline: as §1

Compound in assay [6]: CNC(=O)C1=CC=CC=C1NC2=NC(=NC=C2Cl)NC3=C(C=C(C=C3)N4CCOCC4)OC
In outline: as §1

Compound in the next assay: CNC(=O)c1ccc(Nc2ncc(C(F)(F)F)c(NCc3nccnc3N(C)S(C)(=O)=O)n2)cc1 [defactinib]
Put shortly: as §1

Compound in assay [7]: CNc1nc(-c2ccc3c(N)n[nH]c3c2)cc(N2C[C@@H](C(=O)NC3CCCCC3)CC[C@H]2C)n1
In outline: as §1

Compound in another assay: COC(=O)N[C@@H](C)CNc1nccc(-c2cn(C(C)C)nc2-c2cc(Cl)cc(NS(C)(=O)=O)c2F)n1 [encorafenib]
Put shortly: as §1

Compound in assay [8]: COC(=O)[C@H](CCSC)NC(=O)C1=C(C=C(C=C1)NC[C@H](CS)N)C2=CC=CC=C2
In outline:
as §1

Compound in another assay: COc1cc(Nc2ncc3c(n2)-c2ccc(Cl)cc2C(c2c(F)cccc2OC)=NC3)ccc1C(=O)O [alisertib]
Put shortly: as §1

Compound in assay [9]: COc1cc2nc(-c3cc(F)ccc3O)nc(N[C@@H]3CNC[C@H]3C(C)(C)O)c2cc1OC
Put shortly:
as §1

Compound in the next assay: COc1cc2ncnc(Nc3ccc(F)c(Cl)c3)c2cc1OCCCN1CCOCC1 [gefitinib]
Put shortly:
as §1

Compound in the next assay: CCN(CCCOc1ccc2c(Nc3cc(CC(=O)Nc4cccc(F)c4)[nH]n3)ncnc2c1)CCOP(=O)(O)O [barasertib]
In outline:
as §1

Compound in another assay: CN1CCN(c2nc(C3=C(c4c[nH]c5ccccc45)C(=O)NC3=O)c3ccccc3n2)CC1 [sotrastaurin]
Put shortly:
as §1

Chain of UniProt P06753 (P06753 whole entry, looked up): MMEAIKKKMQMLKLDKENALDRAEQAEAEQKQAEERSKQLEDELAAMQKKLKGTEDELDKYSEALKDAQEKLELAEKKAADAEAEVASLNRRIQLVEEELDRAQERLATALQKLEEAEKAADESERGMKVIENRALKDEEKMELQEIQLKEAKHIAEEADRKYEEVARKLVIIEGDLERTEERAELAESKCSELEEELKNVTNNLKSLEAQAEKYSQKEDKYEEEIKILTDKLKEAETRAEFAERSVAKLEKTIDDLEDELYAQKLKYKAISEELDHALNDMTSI
Chain of UniProt Q8NDZ6 (Q8NDZ6 whole entry, looked up): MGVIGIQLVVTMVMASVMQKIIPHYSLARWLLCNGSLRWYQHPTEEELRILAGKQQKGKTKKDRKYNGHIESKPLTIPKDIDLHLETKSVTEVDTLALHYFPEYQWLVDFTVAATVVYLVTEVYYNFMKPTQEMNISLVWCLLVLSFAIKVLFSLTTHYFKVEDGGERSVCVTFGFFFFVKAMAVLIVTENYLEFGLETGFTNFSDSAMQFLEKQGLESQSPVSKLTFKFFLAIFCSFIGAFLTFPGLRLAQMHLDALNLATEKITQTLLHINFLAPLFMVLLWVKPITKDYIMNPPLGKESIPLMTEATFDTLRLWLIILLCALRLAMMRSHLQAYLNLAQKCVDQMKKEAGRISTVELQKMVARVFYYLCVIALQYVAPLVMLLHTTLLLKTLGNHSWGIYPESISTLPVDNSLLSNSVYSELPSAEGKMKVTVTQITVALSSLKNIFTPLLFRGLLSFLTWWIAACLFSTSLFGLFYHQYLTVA
Chain of UniProt O60637 (O60637 whole entry, looked up): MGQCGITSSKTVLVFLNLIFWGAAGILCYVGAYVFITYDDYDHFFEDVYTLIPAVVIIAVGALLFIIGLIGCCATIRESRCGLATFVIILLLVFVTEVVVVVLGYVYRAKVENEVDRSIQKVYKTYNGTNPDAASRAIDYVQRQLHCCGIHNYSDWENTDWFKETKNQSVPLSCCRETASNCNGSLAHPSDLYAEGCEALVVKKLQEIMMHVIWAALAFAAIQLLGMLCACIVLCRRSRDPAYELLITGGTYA
Chain of UniProt Q6PGP7 (Q6PGP7 whole entry, looked up): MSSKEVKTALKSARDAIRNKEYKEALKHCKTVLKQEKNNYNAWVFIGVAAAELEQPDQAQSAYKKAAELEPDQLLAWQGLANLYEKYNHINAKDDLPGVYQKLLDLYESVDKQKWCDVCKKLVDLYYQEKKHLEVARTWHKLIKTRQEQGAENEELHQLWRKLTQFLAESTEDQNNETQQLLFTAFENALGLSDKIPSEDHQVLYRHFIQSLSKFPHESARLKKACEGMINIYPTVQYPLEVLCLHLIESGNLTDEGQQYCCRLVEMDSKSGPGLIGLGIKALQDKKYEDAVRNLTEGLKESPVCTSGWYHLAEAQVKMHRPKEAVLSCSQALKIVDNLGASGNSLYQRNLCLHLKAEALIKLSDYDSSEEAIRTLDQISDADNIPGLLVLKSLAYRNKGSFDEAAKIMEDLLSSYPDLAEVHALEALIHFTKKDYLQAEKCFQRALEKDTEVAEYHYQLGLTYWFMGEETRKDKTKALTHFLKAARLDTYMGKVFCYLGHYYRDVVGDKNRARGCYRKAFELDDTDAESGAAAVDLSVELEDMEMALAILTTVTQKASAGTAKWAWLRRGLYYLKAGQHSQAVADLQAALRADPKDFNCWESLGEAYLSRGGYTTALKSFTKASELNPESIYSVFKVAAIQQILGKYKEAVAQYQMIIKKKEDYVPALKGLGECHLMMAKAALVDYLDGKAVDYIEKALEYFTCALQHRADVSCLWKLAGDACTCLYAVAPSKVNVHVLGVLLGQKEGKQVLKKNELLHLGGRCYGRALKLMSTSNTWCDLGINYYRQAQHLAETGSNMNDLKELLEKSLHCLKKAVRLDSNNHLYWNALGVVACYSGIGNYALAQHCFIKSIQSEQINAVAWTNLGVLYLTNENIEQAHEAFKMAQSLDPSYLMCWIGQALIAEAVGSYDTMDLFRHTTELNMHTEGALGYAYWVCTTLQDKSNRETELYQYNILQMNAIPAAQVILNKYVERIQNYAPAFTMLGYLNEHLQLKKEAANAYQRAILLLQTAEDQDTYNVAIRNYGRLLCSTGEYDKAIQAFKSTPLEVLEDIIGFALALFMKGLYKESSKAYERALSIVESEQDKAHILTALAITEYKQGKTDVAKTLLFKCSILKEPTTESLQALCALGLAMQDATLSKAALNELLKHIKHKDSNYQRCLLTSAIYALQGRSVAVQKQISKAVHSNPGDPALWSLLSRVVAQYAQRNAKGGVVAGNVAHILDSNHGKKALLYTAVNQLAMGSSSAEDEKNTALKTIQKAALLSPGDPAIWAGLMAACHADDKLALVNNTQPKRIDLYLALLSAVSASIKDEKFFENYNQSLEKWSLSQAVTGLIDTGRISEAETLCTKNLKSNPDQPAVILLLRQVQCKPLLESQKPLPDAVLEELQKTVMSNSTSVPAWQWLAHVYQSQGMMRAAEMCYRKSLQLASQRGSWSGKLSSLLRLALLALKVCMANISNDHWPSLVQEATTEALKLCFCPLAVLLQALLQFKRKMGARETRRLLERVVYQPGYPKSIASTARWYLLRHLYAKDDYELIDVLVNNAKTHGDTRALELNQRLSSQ

For TSPAN3 (UniProt O60637), the log2 fold change was -0.075 with vemurafenib; -0.052 in assay [1]; 0.01 in assay [2]; 0.073 in the assay with volasertib; -0.222 in assay [3]; 0.663 (active) in [4]. Further, the log2 fold change in assay [5] is -0.3; with saracatinib it was -0.038; with alvocidib it was 0.193; in the assay with Tubastatin A, -0.081; in assay [6], 0.027; with defactinib, 0.096. In addition, the log2 fold change is 0.091 in assay [7]; -0.015 in the assay with encorafenib; 0.026 in assay [8]; -0.231 in the assay with alisertib; 0.042 in assay [9]; 0.049 in the assay with gefitinib.

Take TK1 (UniProt K7ERV3): the log2 fold change in the assay with vemurafenib was -0.001; in the assay with barasertib, 0.072; in assay [2] it was -0.105; in assay [3] it was 0.049; in [4], -0.102; in [5], 0.068. The log2 fold change in the assay with saracatinib is 0.089; with sotrastaurin it was -0.147; with alvocidib, -0.028; with Tubastatin A, 0.118; in assay [6], -0.002; with defactinib, -0.024. Also, the log2 fold change is 0.121 in [7]; -0.199 with encorafenib; 0.006 in assay [8]; -0.283 in the assay with alisertib; 0.214 with gefitinib.

Turning to TPM3 isoform 3 (UniProt P06753), the log2 fold change with vemurafenib was -0.082; in assay [1], 0.011; in [2], -0.187; with volasertib, 0.036; in [3], 0.029; in assay [4], -0.493. For the same target, the log2 fold change in [5] was 0.184; with saracatinib, 0.009; with sotrastaurin it was 0.028; with alvocidib it was -0.202; with Tubastatin A, -0.049; in [6] it was 0.028. Moreover, the log2 fold change in the assay with defactinib was 0.074; in assay [7] it was -0.137; with encorafenib, -0.014; in [8], -0.039; in assay [9], -0.001.

Regarding TTC37 (UniProt Q6PGP7), the log2 fold change is 0.053 in the assay with vemurafenib; -0.068 in assay [1]; 0.018 with barasertib; 0.011 in the assay with volasertib; 0.045 in assay [3]; 0.013 with saracatinib. Further, the log2 fold change with sotrastaurin is -0.019; with Tubastatin A, 0.072; in assay [6] it was -0.13; with defactinib it was -0.061; in [7] it was 0.185; with alisertib, 0.032. The log2 fold change was 0.043 in assay [9] and 0.081 in the assay with gefitinib.

TUBB6 (UniProt K7ES63): the log2 fold change is 0.072 with vemurafenib; -0.027 in assay [1]; -0.012 in the assay with barasertib; -0.096 in assay [2]; -0.064 with volasertib; 0.018 in [3]. Further, the log2 fold change in assay [4] was -0.06; in assay [5], 0.23; with sotrastaurin, 0.036; with alvocidib, -0.11; with Tubastatin A it was -0.021; in assay [6] it was 0.111. In addition, the log2 fold change with defactinib is -0.018; with encorafenib, 0.024; in [8], 0.125; in the assay with alisertib, 0.055; in assay [9], -0.051; in the assay with gefitinib it was 0.165.

With UCHL5 (UniProt Q5LJA9), the log2 fold change with vemurafenib was -0.021; in assay [1], -0.061; in the assay with barasertib, -0.01; in assay [2], -0.103; in the assay with volasertib it was 0.03; in assay [3], -0.108. Besides, the log2 fold change in [4] is 0.019; in assay [5], 0; with saracatinib, 0.023; with sotrastaurin, 0.007; with alvocidib, 0.049; with Tubastatin A it was -0.153. Further, the log2 fold change in assay [6] was 0.005; with defactinib, 0.015; in assay [7], -0.156; with encorafenib, 0.007; in [8], 0.091; in [9], -0.011.

For the target TMEM161B (UniProt Q8NDZ6), the log2 fold change was -0.112 in the assay with vemurafenib; -0.076 in [1]; 0.076 with barasertib; -0.073 in assay [2]; -0.055 with volasertib; -0.028 in assay [3]. For the same target, the log2 fold change is 0.055 in assay [4]; -0.104 in assay [5]; 0.009 with sotrastaurin; -0.03 with alvocidib; 0.035 in the assay with Tubastatin A; -0.022 in [6]. Further, the log2 fold change in the assay with defactinib was 0.067; in the assay with encorafenib it was 0.047; in assay [8], 0; with alisertib it was -0.222; in assay [9], 0.033; with gefitinib, -0.008.
